108 sequences from PubChem BioAssay AID1508600 (Functional Genomics Laboratory (NCATS/FGL), 2020) can be followed below.

Hit rate of the full screen: of about 53,000 sequences, about 3,700 (7%) were called active. Only a selection was taken, and actives are over-represented in it overall. Values without a mark were called inactive.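 Rule for the calls: active = gene knockdowns whose robust z-score for IL-1 alpha signal is at least 2 or at most -2, so actives lie on both sides; inactive = the rest.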

A short description of the assay: Components of the Cytosolic LPS Sensing Pathway: Gene Identification via Genome-wide siRNA Screen.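 Note: robust z of the log signal after scaling to non-targeting control siRNA wells of the plate.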 The settings on record: RAW264.7 macrophages, IL-1a HTRF, actives lie on both sides, screened at 100 nM (by protocol), cells primed 5 h with Pam3CSK4 first. An outline of the steps: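 Mouse macrophage line RAW264.7 is transfected with siRNA (100 nM final), grown 48h, primed with TLR ligand Pam3CSK4 5 h and given intracellular LipidA 24 h. IL-1a in supernatant is read by HTRF and viability by luminescence.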
In the case of GGAAAGAAACUUAAAGUGGTT against Tfdp1, the z-score was 2.64 (active).

As for GCCCUGCACCAGAAAAACATT against Stk40, the z-score is -0.662.

Turning to CCACUAUCCCACCAAUCACTT against Lypd8, the z-score was -1.03.

Turning to CCAAUAGUUGUGGACAUGATT against Crisp1, the z-score was 1.82.

Take GGAUGUACAUUCUACCUAUTT against Bap1: the z-score is -0.239.

For GCUAAGCGGAAUGCACUCGTT against Cxcl5, the z-score was -2.23 (active).

In the case of GGAACAAUUGAUAAGACGATT against Guf1, the z-score was 0.237.

CCAACAAAUUCUGGUGGGATT against Ccdc84: the z-score is 0.578.

In the case of GGAGCUGAGGAAAAAGAUUTT against Uhrf1, the z-score is -0.993.

With CCUGUCGUUUAACCCUGUCTT against Fis1, the z-score is -0.96.

On to “GGAAAUAUGUGUCCGCACUTT against Mfap2”, for which the z-score was -0.0699.

Turning to GGAGAACAUGGAGACUAUUTT against Ramp1, the z-score is -0.756.

Turning to GGAUCUUUCGUGUGGAAAATT against Atf7ip, the z-score was 0.87.

In the case of GGGUGAAUUUUGUUUUUGUTT against Kcnj14, the z-score was 3.05 (active).

GGUAGUAGGAGUUUCCUACTT against 4933414I15Rik: the z-score is 1.44.

Turning to GGUCCUACCUUGAAGCUCCTT against Ado, the z-score was 0.816.

In the case of GGCUUGGUGAGCUACCUACTT against Wdr62, the z-score is -0.839.

Turning to GGAGGAAAAACAGUGCAGATT against Smchd1, the z-score was -1.54.

With GGUACUUCACAAUGGACAGTT against Zcchc9, the z-score is 0.951.

Consider GCCUCUGUCAAGUCUUGGATT against Ftl1, for which the z-score was -2.17 (active).

Take GGAGAAGCUCAUCUCUCUGTT against Rfx2: the z-score is -1.35.

As for GGGAUCAGAACAAGUAUAATT against Klc1, the z-score was 0.257.

In the case of GGAAACCUGAUUGCAUAUGTT against Nup37, the z-score is -0.259.

As for CGACUUGAUUUCAAAACAUTT against Fbxl13, the z-score is -0.981.

As for GUCAGAUCUCAGAAUCAUGTT against Ercc6l2, the z-score is -2.27 (active).

Take GCCAGAGUUUAUUAACUGCTT against Stxbp6: the z-score was -0.809.

Regarding GGCCAUUGUUACUGGAAAATT against Elmo2, the z-score is -0.353.

For GGCCAAUAAAGACUGGUUUTT against Rps15, the z-score was 1.69.

As for GGUAUCAAGGUGAAGUUGATT against Septin1, the z-score was 0.776.

Turning to GGCAAAACAUGCUUGGACCTT against Zfp687, the z-score is 2.31 (active).

As to GGUGAAACCCUGAAAGUCCTT against Tmem154, the z-score is -0.169.

Take GGCUUAACAGAGAAACACCTT against Lrrc49: the z-score was 0.563.

For GGACAUUUUAGUUGUCUUGTT against Slc38a4, the z-score was -0.607.

In the case of GGCAUCCUUGAGCUUUAAATT against Nufip2, the z-score was -0.0213.

For GGCAUUAUCUACAUGCACATT against Olfr1287, the z-score was 0.228.

For the sequence GCGAGGUGAAAAGCUUCUGTT against Sobp, the z-score is -0.433.

With CGCUCGUUACCUAAAGCAGTT against Nwd1, the z-score was -2.78 (active).

For GCUAGAGGAGUUUCUAAACTT against Clu, the z-score was 0.0975.

For GAAACUUUGAGUCCUCCAGTT against Dop1b, the z-score is 3.22 (active).

Consider CCUAUGCUUUUUUGUAAGATT against Il13ra2, for which the z-score is 0.126.

In the case of GGAAGUUUGUUUGCUGUUATT against Slx4ip, the z-score is 1.08.

Consider GGCCAACUUUUUUCACCCATT against Git1, for which the z-score was -2.19 (active).

On to CGCAUUACAUUAGCCAAAATT against Ttc28, for which the z-score was 1.21.

Turning to CCUCAACUGGUUCCCUAACTT against Spatc1, the z-score is -1.73.

As to CCUCGUAUUUAUACUCAGUTT against Gpr18, the z-score was 0.3.

GGAUGAAAUGAACCUAGAGTT against Sh3pxd2b: the z-score is -2.16 (active).

As for AGUGUAACUGCAGAAGCCUTT against Olfr207, the z-score was -1.3.

Turning to GGUAUUUCUUUGUGGUGCUTT against Ptch2, the z-score is 1.45.

Regarding CGCGGAGUUUCGAAGUGUCTT against Drd4, the z-score is 3.64 (active).

For the sequence GCCAAUAAUUGUCACACAUTT against Adgrg3, the z-score is 1.94.

For the sequence GCUAUAAUUUGACAGUUAGTT against Lrba, the z-score was 0.0367.

Turning to GGAGGGAGUAUCCAUGUCATT against Nr2c2, the z-score is 0.209.

Consider GGCUAAUGGACAAAAAAUUTT against Pacrgl, for which the z-score is 0.28.

With CGUGUGAAGCAGUUAUGAUTT against Pbx3, the z-score was 1.02.

As for GGGCCUAUCUGAAAGUUUATT against Nrm, the z-score is -0.262.

With GUGGAAGACUUCACCGGACTT against Arxes1, the z-score was 2.01 (active).

As for GGUCCUUCGUAGUUGUGGUTT against Sp110, the z-score is 1.33.

Regarding GGUGUUGGAGACCAUGGAUTT against Clcn6, the z-score was 0.829.

On to GGCAAGCUUCCAGAUCGAATT against Adam23, for which the z-score was 0.0113.

As to GGAAGACAAGGUUUUAGCUTT against Ulbp1, the z-score is 1.92.

As for GGUUGGAAAUGACUAAUAATT against Slco6c1, the z-score is -1.01.

With CCCGGACCUUGAAUAAGCATT against Piwil4, the z-score is -1.06.

As to GGACAUCGGAUUCUACACCTT against Psg19, the z-score was 0.531.

As for GGUUGAUGGGUAAUAAACUTT against Nfatc4, the z-score is -2.16 (active).

With GGUUUGAAUCAAAUUGUACTT against Hyou1, the z-score was -1.12.

On to CCUAUUGUAGCAAGUUACATT against H3c7, for which the z-score was 1.15.

Consider GGUGACCACUUCAUGUCACTT against Tmem138, for which the z-score was -1.28.

In the case of GGCUUUUUCUACAUGCGCCTT against Olfr1104, the z-score was -0.236.

GCUUUAUCCACAGGUGCCATT against Olfr1350: the z-score is -1.9.

Consider GGGUUUUUGUCAAAUCUGUTT against Ttc5, for which the z-score is -2.24 (active).

As to GGAACAAACCAAGUUCACATT against Kcnip2, the z-score is -0.66.

For GGAAGGAUAUUGGUUACCATT against Zmynd11, the z-score is -2.28 (active).

GGUCAUUCACAAGUCCUUUTT against Serpinb6b: the z-score is 0.863.

Regarding GGUCUAUCUGAAGAACAGUTT against Xpo5, the z-score was 1.02.

Turning to “GGAAGUCUACAAGUGGCCATT against Nr1d1”, the z-score was -0.467.

For “GGAGAAAAGGGUGCUGAAGTT against Ybx3”, the z-score was 2.85 (active).

For GGAUUUGUAAAUUACCUGGTT against Clec4d, the z-score is 0.544.

In the case of GGCUUUAGGAAGAUCCUUGTT against Ilf2, the z-score was -0.538.

Consider GGAAAUAAUUCACUCACCATT against Eya1, for which the z-score is -2.99 (active).

Take GCAAGUAACUACCAGAGUATT against Cfap20: the z-score was -0.488.

As for GCUGUACCACAACUAGUCATT against Cdc7, the z-score was 0.977.

Take GCUUCAGCUCUGAUUAACGTT against Alox8: the z-score is -0.233.

With GCUCAGUAAUCGCUGUCUATT against Olfr91, the z-score is -0.62.

As to GGCGAAAAAGAACUUCUCCTT against Prrx1, the z-score is -2.17 (active).

As for GGUCCAGAGAAUGUUAUUATT against Spinkl, the z-score was 0.263.

Regarding GGAGCACUUUGUAUGGAACTT against Ube2q2, the z-score is 2.97 (active).

As for GCAGCUGUCCGUAUAUCUUTT against Uxt, the z-score is 0.377.

For GCGAUUCUGUUGUUAGCUUTT against Rln1, the z-score was 0.134.

For the sequence GGCUGAAUAAAAUAAGUGUTT against Adra1a, the z-score is -1.1.

GCUUGAAUUUCUGUGGAGGTT against Olfr1320: the z-score is -2.44 (active).

On to GGAAUUUUCUGGAAAUCCATT against Tctn2, for which the z-score was -0.111.

Turning to CGAGCACUAUUUUGGAUUATT against Usp12, the z-score is 0.0102.

Regarding CUGAUCCUUCAAUUAACAUTT against Olfr202, the z-score was 0.0318.

For GCUAGUUUAAGAGACUUUGTT against Nfatc2ip, the z-score was 0.234.

Take GCUAUAUAAAGGCUGAGUATT against Emilin3: the z-score is -0.128.

On to GCACCUGACAGAUACUUCCTT against Ints4, for which the z-score is -2.1 (active).

On to GGCCUUUUUGUUUAUGCUATT against Zan, for which the z-score is -0.0784.

Take GGAAUUCCAAUGUUACCAUTT against Meltf: the z-score was 3.35 (active).

Turning to GGUGGUCUUCAAGUCUGACTT against Cdcp2, the z-score is 1.95.

Take GGGCUUAUGGAGUUGUAAATT against Avpi1: the z-score was -0.633.

Consider CGAAUUAAUCUCACAGGAGTT against Vps53, for which the z-score is 0.44.

Take GGCAUUCUGAAAAAAUAGCTT against Rb1cc1: the z-score is -1.55.

As for GGAAGGACAGACAGACAAGTT against Pxt1, the z-score was 0.165.

GCUAGUCAUGCUACGGAAUTT against Aftph: the z-score was 0.601.

Turning to AUGUCAGCGGCCCUAGAUGTT against Adam34l, the z-score is -2.09 (active).

For the sequence CCGCGUGUAUAAGUUGGUGTT against Mrpl9, the z-score is 1.23.

Turning to GGACAAUUCCAGUCAAUAATT against Ccdc115, the z-score was -1.01.

As for GGCCUCCAAAUGAACAGCATT against Trmt61a, the z-score is -0.365.
